High-throughput results: PubChem BioAssay, several laboratories
NLRP3 yeast inh = NALP3 inflammasome inhibitors in reconstituted yeast, primary screen, luminescence, uHTS; Yeast reconstituted NLRP3/ASC/caspase-1, beta-gal luminescence, 24 h; inhibition, % at 10 µM; 0.39% of 330,000 active; AID 2825, 2010;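 active = inhibition of 50% or more; inactive = inhibition below 50%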;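 also: plate controls were induced DMSO wells for no effect and uninduced yeast grown without galactose for full effect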
SKKanGAS inh = S. pyogenes SKKanGAS growth inhibitors in kanamycin, primary screen, streptokinase expression inhibitor project, SKKanGAS strain, BacTiter-Glo luminescence. 6 h. inhibition, % at 7.5 µM. 1.3% of 300,000 active. AID 1662, 2009;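 active = mean replicate score, as percent of positive control median, at least 50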;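 also: strain carries kanamycin resistance gene driven by streptokinase promoter and grows in 40 µg/ml kanamycin; loss of luminescence reflects streptokinase promoter inhibition or plain growth inhibition; 0% = median of DMSO wells and 100% = positive control at its reference dose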
tim23-1 inh = growth inhibitors of tim23-1 mutant yeast, primary screen, luminescence, uHTS; S. cerevisiae tim23-1 growth, BacTiter-Glo luminescence, 24 h; inhibition, % at 20 µM; 1.3% of 330,000 active; AID 463212, 2010;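 active = growth inhibition of the mutant yeast at or above 50%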;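 also: temperature-sensitive mutant grown at 25 °C; plate controls were DMSO-treated mutant yeast for no effect and medium wells lacking yeast for full effect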
tim10-1 inh = growth inhibitors of tim10-1 mutant yeast, primary screen, luminescence, uHTS | AID 463190, 2010 | 2.2% of 330,000 active | inhibition, % at 20 µM | S. cerevisiae tim10-1 ts strain growth, BacTiter-Glo, 24 h;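 active = inhibition of at least 40%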;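 also: mutant grown at 25 °C; 0% = DMSO wells with yeast and 100% = wells holding no yeast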
TIM10 inh = growth inhibitors of isogenic TIM10 control yeast, primary screen, counter-screen for tim10-1 yeast inhibitor project, luminescence, uHTS. S. cerevisiae TIM10 strain growth, BacTiter-Glo luminescence, 24 h. inhibition, % at 10 µM. 1.4% of 330,000 active. AID 463195, 2010;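 active = inhibition of 40% or more at the single tested concentration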;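 also: wild-type TIM10 isogenic control strain grown at permissive 25 °C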
TIM10 conf = growth inhibitors of wild-type TIM10 yeast, confirmation, counter-screen for tim10-1 synthetic lethality project, single concentration, luminescence, S. cerevisiae. shares compounds with TIM10 inh. S. cerevisiae tim10 strain growth, BacTiter-Glo luminescence, 24 h. inhibition, % at 10 µM. 63% of 4,600 active. AID 463215, 2010;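 active = inhibition of yeast growth at or above a set limit in either of two replicates at 10 µM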;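 also: this counterscreen used the strain with wild-type TIM10; 0% = yeast with DMSO and 100% = medium wells lacking yeast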
Active calls of the source: *; . = no result given. In the library only some 4.6% were active in any assay of this set; here they are far more common.

SMILES	NLRP3 yeast inh	SKKanGAS inh	tim23-1 inh	tim10-1 inh	TIM10 inh	TIM10 conf
CN(C)/C(=N\S(=O)(=O)c1ccccc1)c1ccc(F)cc1	12.0	1.7	3.5	-10.5	61.5*	0.1
O=C(CN1CCN(S(=O)(=O)c2ccc(F)cc2)CC1)Nc1ccc(F)cc1F	22.0	-1.0	29.5	16.8	-5.8	.
Cc1cc(Nc2ccc(Br)cc2)nc(-c2ccccc2O)n1	17.0	17.7	45.5	34.4	43.0*	49.0*
CCCc1cc(C(=O)N2CCN(c3ccccc3C)CC2)cs1	-49.0	4.4	34.3	32.2	40.0*	35.9*
COc1cccc(N2CC(NC(=O)C(=O)c3c[nH]c4ccccc34)CC2=O)c1 (centres undefined)	15.3	28.9	18.3	12.9	11.3	.
Clc1ccc(-c2noc(CSc3nnc(Cc4cccs4)n3-c3ccccc3)n2)cc1	13.2	9.0	33.6	30.7	97.2*	21.8
COc1ccc(-c2cc(-c3ccc(OC)cc3)nc(-c3ccc4c(c3)NC(=O)CO4)c2)cc1	7.7	23.2	18.3	20.5	40.9*	-3.9
O=C(Nc1ccc2c(c1)oc1ccccc12)c1ccncc1	40.1	-0.3	42.0	-0.2	43.2*	40.0*
COc1ccccc1NC(=O)Nc1ccc(Cc2ccncc2)cc1	10.1	1.9	36.3	32.4	44.2*	39.0*
COC(=O)c1c(NC(=O)COc2ccc(Cl)cc2)sc2c1CC(C)(C)NC2(C)C	21.8	67.6*	43.8	39.4	46.3*	30.6
Clc1cccc(Cl)c1CSc1cc2c(nn1)-c1ccccc1CC2	2.4	29.8	25.9	38.0	40.5*	-1.0
O=C1c2cccc(OCC(=O)N3CCCc4ccccc43)c2CCN1Cc1ccc(F)cc1	3.3	9.2	43.3	33.9	43.1*	-50.2
COc1cccc(CNC(=O)Cn2ccc3cc(S(=O)(=O)N4CCCCCC4)ccc32)c1OC	12.1	0.4	18.5	31.2	18.5	.
O=[N+]([O-])c1ccc(N/N=C/c2cccnc2)cc1	-13.6	1.6	15.2	-53.9	41.8*	30.4
COc1ccccc1N1C(=O)C=C(Sc2nc(C)cc(C)n2)C1=O	-12.8	2.1	-11.4	10.3	41.7*	44.8*
c1ccc(-c2nc(-c3cccs3)[nH]c2-c2ccccc2)cc1	-35.7	1.6	10.3	27.2	34.9	.
O=C(N/N=C/c1ccc2c(c1)OCO2)c1cccs1	21.0	4.9	49.6	27.9	57.2*	47.6*
COc1ccc(C2(O)CCN(CC(=O)Nc3nc(-c4ccccc4)cs3)CC2)cc1	34.9	1.7	47.2	35.0	51.8*	43.2*
Oc1[nH]c2ccccc2c1N=Nc1ccc(C(F)(F)F)cn1	37.4	-8.3	24.7	26.0	53.3*	29.3
O=C(Nc1ccc(Cl)cc1)N1CCC(c2nc(-c3ccc(F)cc3)no2)CC1	38.3	12.0	20.2	32.0	48.4*	9.5
CCC(C(=O)Nc1cc(C)nn1-c1nc(C)cc(C)n1)c1ccccc1 (centres undefined)	16.2	30.0	15.9	26.4	43.9*	-1.4
CCNC(=S)N=Nc1c(O)[nH]c2ccc(C(C)C)cc12	25.5	-18.3	35.2	31.9	40.6*	-19.5
Cc1ccccc1C(N)c1ccncc1 (centres undefined)	1.2	5.1	-8.4	-7.1	81.2*	3.3
Cc1cc(C)c(S(=O)(=O)c2ccccc2)c(OC(=O)c2c(F)cccc2F)n1	17.8	-16.4	46.3	31.2	30.3	.
COc1ccc(-c2nc(SC)n(C(=O)c3ccco3)n2)cc1	3.5	16.8	22.8	26.5	41.9*	18.4
SMILES	NLRP3 yeast inh	SKKanGAS inh	tim23-1 inh	tim10-1 inh	TIM10 inh	TIM10 conf
O=C(Nc1ccccc1-c1ccccc1)C12CC3CC(CC(C3)C1)C2	3.6	14.0	33.7	33.6	50.3*	39.0*
CCc1ccc(OC)c(-c2csc(N)n2)c1	23.2	-3.7	4.8	16.5	4.6	.
O=C(N/N=C/C=C\c1ccco1)c1ccccn1	11.4	-0.4	15.5	3.2	89.7*	1.5
COc1cc2c(cc1OC)C(c1ccc(Cl)cc1)=NCC2	31.7	5.9	-4.1	-2.3	8.3	.
Cc1ccc(C(=O)/C=C/c2ccc3c(c2)OCCO3)c(O)c1	22.5	30.0	47.6	23.9	52.1*	51.5*
CCN(CC)CCOc1c(Br)ccc2c1sc1nc3n(c(=O)c12)CCC3	15.9	0.4	-5.6	34.6	10.8	.
O=C(O)c1ccc(-c2cccc([N+](=O)[O-])c2)o1	8.1	-2.9	2.0	-16.3	-7.4	.
CN1/C(=C\C(=O)COC(=O)c2ccc([N+](=O)[O-])o2)C(C)(C)c2ccccc21	24.0	19.5	-289.9	15.7	65.4*	75.0*
O=C(NC1CCCC1)c1ccc([N+](=O)[O-])s1	10.7	-4.5	46.3	25.3	19.0	.
CC(C)n1c(N2CCN(S(=O)(=O)c3cccc([N+](=O)[O-])c3)CC2)nc2ccccc21	22.2	5.5	30.0	33.7	41.0*	34.5*
O=C(Nc1ccccc1)c1ccc(S(=O)(=O)N2CCCC2)cc1	21.1	-3.9	8.6	15.5	6.1	.
CC1CCCN(c2ncnc3c2cnn3-c2ccc(Cl)cc2)C1 (centres undefined)	32.0	-2.9	23.8	10.7	-0.3	.
O=C(Nc1ccc2c(c1)oc1ccccc12)c1ccc2c(c1)OCO2	12.0	7.3	8.2	3.3	40.3*	12.3
CS(=O)(=O)c1nc(-c2ccccc2)cc(C(F)(F)F)n1	41.4	-22.5	-24.3	17.5	44.9*	-29.8
CC(NS(=O)(=O)c1cccc(C(=O)NCc2ccncc2)c1)c1ccccc1 (centres undefined)	7.7	.	15.7	1.9	-2.3	.
Cc1[nH]c2ccccc2c1CCNC(=O)c1ccc2c(c1[N+](=O)[O-])C(=O)c1ccccc1C2=O	23.6	31.7	36.7	30.9	45.1*	13.8
C=CC[C@H](CC(=O)NCCO)C(=O)N[C@@H](COC(=O)[C@H](CC=C)CC(=O)OC(C)(C)C)Cc1c[nH]c2ccccc12	13.3	.	13.4	11.7	1.8	.
COc1ccccc1N1CCN(C(=O)Nc2ccc(F)c(Cl)c2)CC1	17.2	10.6	29.5	35.6	28.7	.
CC(=O)Oc1ccc2nc(-c3ccc(Br)o3)oc(=O)c2c1	14.9	5.4	38.2	24.2	17.2	.
CN(C)c1ccc(O)c2c1CC1CC3[C@@H](N(C)C)C(=O)C(C(N)=O)C(=O)[C@]3(O)C(=O)C1C2=O (some centres undefined)	12.5	.	5.1	-1.8	0.0	.
